Assay results from PubChem BioAssay (Tox21).
“And” between values parts separate entries of the source, which are not always exact repeats. Identical values can stand only once. Inconclusive results are not listed. A call without a number means that no potency is given here. Some structures have more than one record in an assay (separate samples or runs), and their calls can disagree. The source made the active and inactive calls. Unless noted, calls follow the shape of the dose curve; as a rule, active = well fitted curve in the direction sought with a large enough effect in the repeat runs; inconclusive = weak or mixed curves; inactive = no such curve, though single readings can be large; an effect the other way counts as inactive or inconclusive.

Columns and labels:
[1] = Human pregnane X receptor (PXR) small molecule agonists, qHTS cell viability counter screen (AID 1346977); also: nearly all actives have a fitted effect of over 50% in size; also: potency is read from the fitted curve at half-maximal effect
Outline: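 Viability counter screen: CellTiter-Fluor signal in PXR-Luc HepG2 cells, 24hr compound exposure, 37C, 5% CO2.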

[2] = Caspase-3/7 induction in HepG2 cells by small molecules, qHTS assay (AID 1346978); also: nearly all actives have a fitted effect of over 15% in size; also: potency is read from the fitted curve at half-maximal effect
Outline: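 Wild-type HepG2 cells, 2,000/well, settled 5 hr at 37 C and 5% CO2, then compound-treated for 17 hr; caspase-3/7 activity read by luminescent Caspase-Glo 3/7 after 30 min at room temperature.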

[3] = Caspase-3/7 induction in CHO-K1 cells by small molecules, qHTS cell viability counter screen (AID 1346979); also: nearly all actives have a fitted effect of over 35% in size; also: potency is read from the fitted curve at half-maximal effect
Outline: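 Viability readout by fluorescence (CellTiter-Fluor) on wild-type CHO-K1 cells exposed for 16hr at 37C and 5% CO2 to compounds delivered in DMSO; reagent incubated 1hr before reading.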

[4] = Caspase-3/7 induction in CHO-K1 cells by small molecules, qHTS assay (AID 1346980); also: nearly all actives have a fitted effect of over 15% in size
Outline: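 Wild-type CHO-K1 cells exposed to compounds for 17hr at 37 C, 5% CO2. Caspase-3/7 activity then measured by Caspase-Glo 3/7 luminescence after 30min at room temperature.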

[5] = Caspase-3/7 induction in HepG2 cells by small molecules, qHTS cell viability counter screen (AID 1346981); also: nearly all actives have a fitted effect of over 30% in size; also: potency is read from the fitted curve at half-maximal effect
Outline: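 After a 5-hr attachment period at 37 C and 5% CO2, wild-type HepG2 cells received compounds in DMSO. Sixteen hours later CellTiter-Fluor was dispensed and the fluorescent signal quantified after a further hour.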

[6] = target: Acetylcholinesterase (Homo sapiens) (UniProt P22303); assay: Acetylcholinesterase (AChE) small molecule antagonists: colormetric cell-based qHTS assay (AID 1347395; calls by dose curve; also: nearly all actives have a fitted effect of over 30% in size; also: potency is read from the fitted curve at half-maximal effect)
Outline: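 Homogeneous whole-cell format. SH-SY5Y cells seeded overnight, dosed with compound (30 min, 37 C, 5% CO2), then given DTNB/acetylthiocholine cocktail for 90 min at 37 C; colorimetric signal.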

[7] = target: Acetylcholinesterase (Homo sapiens) (UniProt P22303); assay: Acetylcholinesterase (AChE) small molecule antagonists: enzyme-based qHTS assay (AID 1347397; calls by dose curve; also: nearly all actives have a fitted effect of over 55% in size); conditions: Potency: AChE enzyme activity inhibition
Outline: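 In this quantitative HTS, compounds from the Tox21 10K collection were preincubated 30 min at ambient temperature with recombinant human AChE dispensed at 50 mU/mL. Hydrolysis of acetylthiocholine was then followed for 10 min by DTNB colour development.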

[8] = target: Acetylcholinesterase (Homo sapiens) (UniProt P22303); assay: Acetylcholinesterase (AChE) small molecule antagonists: enzyme-based qHTS assay with human liver microsomes (AID 1347399; calls by dose curve; also: nearly all actives have a fitted effect of over 60% in size); conditions: Potency: qHTS inhibition
Outline: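 Recombinant human AChE (50 mU/mL in the enzyme mix) and human liver microsomes (0.25 mg/mL final) were preincubated with compound and NADPH (0.25 mg/mL final) for 30 min at 37 C. Acetylthiocholine/DTNB was then added; thiocholine was read colorimetrically after 10 min at room temperature.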

[9] = target: Cytochrome P450 2D6 (Homo sapiens) (UniProt P10635); assay: Cytochrome P450 Family 2 Subfamily D Member 6 (CYP2D6) small molecule antagonists: luciferase reporter qHTS assay (AID 1671196); also: nearly all actives have a fitted effect of over 50% in size; also: potency is read from the fitted curve at half-maximal effect
Outline: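 Room-temperature luminescent CYP2D6 activity assay: compound preincubated 10 min with enzyme–substrate mix, NADPH-initiated reaction 1 h, detection reagent 20 min before reading.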

[10] = target: Cytochrome P450 2C19 (Homo sapiens) (UniProt P33261); assay: Cytochrome P450 Family 2 Subfamily C Member 19 (CYP2C19) small molecule antagonists: luciferase reporter qHTS assay (AID 1671197); also: nearly all actives have a fitted effect of over 65% in size; also: potency is read from the fitted curve at half-maximal effect
Outline: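 Inhibition of CYP2C19 was scored from loss of luminescence in a P450-Glo proluciferin substrate assay, NADPH-started and run 1 h at 37C, with ketoconazole as positive control.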

[11] = target: Cytochrome P450 2C9 (Homo sapiens) (UniProt P11712); assay: Cytochrome P450 Family 2 Subfamily C Member 9 (CYP2C9) small molecule antagonists: luciferase reporter qHTS assay (AID 1671198); also: nearly all actives have a fitted effect of over 50% in size; also: potency is read from the fitted curve at half-maximal effect
Outline: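 P450-Glo proluciferin substrate with CYP2C9 enzyme; 10 min RT preincubation, then NADPH regeneration 1 h at 37C; luciferin detection reagent 20 min RT, luminescence in relative luminescence units.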

[12] = target: Cytochrome P450 1A2 (Homo sapiens) (UniProt P05177); assay: Cytochrome P450 Family 1 Subfamily A Member 2 (CYP1A2) small molecule antagonists: luciferase reporter qHTS assay (AID 1671199); also: nearly all actives have a fitted effect of over 50% in size; also: potency is read from the fitted curve at half-maximal effect
Outline: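 Room-temperature CYP1A2 reaction with proluciferin substrate: compounds added from DMSO, 10 min preincubation, NADPH regeneration for 1 h. Luciferin detection reagent then added; luminescence recorded as RLU.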

[13] = target: Voltage-gated inwardly rectifying potassium channel KCNH2 (Homo sapiens) (UniProt Q12809); assay: Human Ether-a-go-go-Related Gene (hERG) channel small molecule antagonists: fluorescence cell-based qHTS assay (AID 1671200); also: nearly all actives have a fitted effect of over 50% in size; also: potency is read from the fitted curve at half-maximal effect
Outline: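 Thallium served as the potassium surrogate; its influx into dye-loaded U2OS cells carrying the channel was measured by fluorescence over 2 min.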

[14] = target: Cytochrome P450 3A4 (Homo sapiens) (UniProt P08684); assay: Cytochrome P450 Family 3 Subfamily A Member 4 (CYP3A4) small molecule antagonists: luciferase reporter qHTS assay (AID 1671201); also: nearly all actives have a fitted effect of over 50% in size; also: potency is read from the fitted curve at half-maximal effect
Outline: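 Relative luminescence units after 20 min with luciferin detection reagent served as read-out. Beforehand, CYP3A4 turned over a proluciferin substrate for 1 h at room temperature with NADPH regeneration, following 10 min compound preincubation.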

[15] = target: Nuclear receptor subfamily 1 group I member 2 (Homo sapiens) (UniProt O75469); assay: Human pregnane X receptor (PXR) small molecule agonists, qHTS assay (AID 1346982); also: nearly all actives have a fitted effect of over 35% in size; also: potency is read from the fitted curve at half-maximal effect
Outline: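 Tox21 qHTS; PXR-Luc HepG2; compounds pinned from DMSO; 24 hr, 37 C; ONE-Glo luciferase detection, 30 min room temperature.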

[16] = target: Acetylcholinesterase (Homo sapiens) (UniProt P22303); assay: Acetylcholinesterase (AChE) small molecule antagonists: fluorescence cell-based qHTS assay (AID 1347398; calls by dose curve; also: nearly all actives have a fitted effect of over 50% in size); conditions: Potency: AChE activity
Outline: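 Cells (SH-SY5Y) attached overnight, were dosed with compound or DMSO vehicle for 30 min at 37 C, and then incubated 40 min at room temperature with acetylthiocholine and Thiolite Green; green fluorescence indexed AChE activity.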

Sequence of Voltage-gated inwardly rectifying potassium channel KCNH2 (Homo sapiens) (Q12809 whole entry, looked up): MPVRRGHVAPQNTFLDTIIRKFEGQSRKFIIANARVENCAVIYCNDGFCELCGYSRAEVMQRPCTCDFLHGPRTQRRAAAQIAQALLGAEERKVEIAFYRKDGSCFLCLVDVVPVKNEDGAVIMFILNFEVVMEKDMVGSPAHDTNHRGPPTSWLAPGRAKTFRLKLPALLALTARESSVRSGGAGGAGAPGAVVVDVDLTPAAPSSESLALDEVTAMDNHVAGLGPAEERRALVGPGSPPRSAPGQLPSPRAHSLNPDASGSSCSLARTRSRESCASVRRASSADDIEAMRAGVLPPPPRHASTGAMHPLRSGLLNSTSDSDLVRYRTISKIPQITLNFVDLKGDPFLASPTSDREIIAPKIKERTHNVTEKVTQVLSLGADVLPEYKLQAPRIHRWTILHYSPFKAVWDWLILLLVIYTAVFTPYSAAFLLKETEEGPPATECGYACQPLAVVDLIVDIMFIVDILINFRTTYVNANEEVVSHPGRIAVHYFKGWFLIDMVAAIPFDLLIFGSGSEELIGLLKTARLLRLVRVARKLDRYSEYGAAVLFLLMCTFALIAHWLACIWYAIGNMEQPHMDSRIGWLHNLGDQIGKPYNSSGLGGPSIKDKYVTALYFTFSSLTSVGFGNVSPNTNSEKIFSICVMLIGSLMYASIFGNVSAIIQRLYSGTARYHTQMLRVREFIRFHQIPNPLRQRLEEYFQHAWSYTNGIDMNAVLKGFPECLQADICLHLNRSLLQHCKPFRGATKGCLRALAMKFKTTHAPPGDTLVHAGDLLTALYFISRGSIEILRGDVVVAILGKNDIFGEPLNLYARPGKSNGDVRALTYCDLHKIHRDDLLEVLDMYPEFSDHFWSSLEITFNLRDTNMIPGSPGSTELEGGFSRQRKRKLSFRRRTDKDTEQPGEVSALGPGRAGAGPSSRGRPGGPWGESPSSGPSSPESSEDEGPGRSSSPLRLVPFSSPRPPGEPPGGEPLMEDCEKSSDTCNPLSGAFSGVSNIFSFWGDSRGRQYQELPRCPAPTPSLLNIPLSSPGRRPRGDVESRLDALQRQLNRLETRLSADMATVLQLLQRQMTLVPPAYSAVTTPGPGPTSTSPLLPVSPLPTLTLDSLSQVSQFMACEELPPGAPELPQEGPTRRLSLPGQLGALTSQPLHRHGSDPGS
Sequence of Cytochrome P450 2C9 (Homo sapiens) (P11712 whole entry, looked up): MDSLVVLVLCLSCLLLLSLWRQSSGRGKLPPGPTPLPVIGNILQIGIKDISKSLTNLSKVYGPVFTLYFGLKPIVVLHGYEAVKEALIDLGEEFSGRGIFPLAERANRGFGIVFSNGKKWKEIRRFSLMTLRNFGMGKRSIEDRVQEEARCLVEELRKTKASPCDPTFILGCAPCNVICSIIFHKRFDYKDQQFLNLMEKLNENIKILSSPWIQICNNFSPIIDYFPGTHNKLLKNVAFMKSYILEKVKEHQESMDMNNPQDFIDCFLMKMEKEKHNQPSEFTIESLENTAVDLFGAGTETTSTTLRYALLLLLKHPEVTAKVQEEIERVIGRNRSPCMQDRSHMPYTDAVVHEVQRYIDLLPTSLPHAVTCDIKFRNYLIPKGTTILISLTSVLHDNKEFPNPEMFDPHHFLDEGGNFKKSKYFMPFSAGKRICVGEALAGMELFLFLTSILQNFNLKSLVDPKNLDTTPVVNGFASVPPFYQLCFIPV
Sequence of Acetylcholinesterase (Homo sapiens) (P22303 whole entry, looked up): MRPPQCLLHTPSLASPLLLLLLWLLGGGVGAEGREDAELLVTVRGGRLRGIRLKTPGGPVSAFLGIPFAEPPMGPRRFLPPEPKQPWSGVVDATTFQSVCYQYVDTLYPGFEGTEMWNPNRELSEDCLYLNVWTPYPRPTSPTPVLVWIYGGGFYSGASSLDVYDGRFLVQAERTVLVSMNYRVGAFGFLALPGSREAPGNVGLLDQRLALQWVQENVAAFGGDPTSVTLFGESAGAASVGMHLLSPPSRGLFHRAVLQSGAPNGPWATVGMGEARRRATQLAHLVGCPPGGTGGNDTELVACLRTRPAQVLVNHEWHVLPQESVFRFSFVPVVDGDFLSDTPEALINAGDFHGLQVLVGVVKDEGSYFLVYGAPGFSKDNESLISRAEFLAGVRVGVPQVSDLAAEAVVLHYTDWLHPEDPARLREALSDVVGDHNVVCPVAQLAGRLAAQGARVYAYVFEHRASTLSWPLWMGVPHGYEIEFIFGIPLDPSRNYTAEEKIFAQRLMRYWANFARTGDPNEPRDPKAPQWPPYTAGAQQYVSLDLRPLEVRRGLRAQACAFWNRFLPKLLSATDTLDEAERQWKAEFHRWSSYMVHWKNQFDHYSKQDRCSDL
Sequence of Cytochrome P450 2D6 (Homo sapiens) (P10635 whole entry, looked up): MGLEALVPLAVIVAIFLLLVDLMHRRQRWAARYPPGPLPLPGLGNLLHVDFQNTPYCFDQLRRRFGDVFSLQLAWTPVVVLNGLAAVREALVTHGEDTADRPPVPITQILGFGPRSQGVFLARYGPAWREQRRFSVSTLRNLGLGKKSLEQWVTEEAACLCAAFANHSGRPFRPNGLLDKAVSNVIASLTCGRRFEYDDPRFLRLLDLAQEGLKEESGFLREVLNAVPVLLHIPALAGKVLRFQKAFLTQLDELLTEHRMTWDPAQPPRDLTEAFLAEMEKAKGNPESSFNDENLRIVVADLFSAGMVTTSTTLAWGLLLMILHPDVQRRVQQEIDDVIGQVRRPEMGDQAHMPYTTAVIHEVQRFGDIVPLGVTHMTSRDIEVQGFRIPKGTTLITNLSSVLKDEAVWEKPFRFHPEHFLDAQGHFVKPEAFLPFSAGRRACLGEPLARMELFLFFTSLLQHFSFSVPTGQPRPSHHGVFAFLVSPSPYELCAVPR
Sequence of Cytochrome P450 3A4 (Homo sapiens) (P08684 whole entry, looked up): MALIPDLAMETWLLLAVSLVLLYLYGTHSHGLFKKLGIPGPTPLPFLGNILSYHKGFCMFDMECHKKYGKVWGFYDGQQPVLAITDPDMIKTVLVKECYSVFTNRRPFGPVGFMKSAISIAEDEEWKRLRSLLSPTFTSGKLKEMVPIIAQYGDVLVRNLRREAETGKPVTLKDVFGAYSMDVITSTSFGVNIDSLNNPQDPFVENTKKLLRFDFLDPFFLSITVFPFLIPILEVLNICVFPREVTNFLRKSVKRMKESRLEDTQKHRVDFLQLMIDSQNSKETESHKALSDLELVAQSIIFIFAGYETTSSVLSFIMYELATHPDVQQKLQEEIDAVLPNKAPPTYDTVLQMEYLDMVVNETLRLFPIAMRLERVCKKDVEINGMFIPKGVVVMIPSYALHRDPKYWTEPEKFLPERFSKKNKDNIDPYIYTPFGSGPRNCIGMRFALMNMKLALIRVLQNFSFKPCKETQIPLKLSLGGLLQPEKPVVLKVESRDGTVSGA
Sequence of Cytochrome P450 1A2 (Homo sapiens) (P05177 whole entry, looked up): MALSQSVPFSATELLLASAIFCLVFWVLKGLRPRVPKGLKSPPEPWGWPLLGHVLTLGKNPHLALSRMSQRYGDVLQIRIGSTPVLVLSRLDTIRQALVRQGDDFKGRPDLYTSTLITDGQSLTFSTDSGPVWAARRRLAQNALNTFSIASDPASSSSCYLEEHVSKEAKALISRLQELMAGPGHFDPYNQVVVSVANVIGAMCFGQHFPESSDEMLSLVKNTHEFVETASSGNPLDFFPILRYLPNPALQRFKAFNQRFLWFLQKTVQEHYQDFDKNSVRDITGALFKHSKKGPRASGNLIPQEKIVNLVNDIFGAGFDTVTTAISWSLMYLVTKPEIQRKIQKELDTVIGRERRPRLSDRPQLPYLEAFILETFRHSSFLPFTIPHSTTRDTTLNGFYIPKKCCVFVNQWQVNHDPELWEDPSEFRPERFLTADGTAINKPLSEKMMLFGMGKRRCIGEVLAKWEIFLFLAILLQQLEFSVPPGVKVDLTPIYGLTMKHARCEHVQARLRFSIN
Sequence of Nuclear receptor subfamily 1 group I member 2 (Homo sapiens) (O75469 whole entry, looked up): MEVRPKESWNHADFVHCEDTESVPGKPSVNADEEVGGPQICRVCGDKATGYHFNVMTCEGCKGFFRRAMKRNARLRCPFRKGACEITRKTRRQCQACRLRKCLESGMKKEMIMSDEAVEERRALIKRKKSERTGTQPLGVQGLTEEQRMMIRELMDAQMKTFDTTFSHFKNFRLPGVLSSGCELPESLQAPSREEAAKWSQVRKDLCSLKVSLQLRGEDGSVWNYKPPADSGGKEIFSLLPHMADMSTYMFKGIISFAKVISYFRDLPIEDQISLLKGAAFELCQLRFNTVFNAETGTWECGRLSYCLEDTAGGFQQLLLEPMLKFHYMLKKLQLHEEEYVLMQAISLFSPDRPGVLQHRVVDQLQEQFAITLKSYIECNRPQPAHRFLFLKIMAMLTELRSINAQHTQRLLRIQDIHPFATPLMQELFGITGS
Sequence of Cytochrome P450 2C19 (Homo sapiens) (P33261 whole entry, looked up): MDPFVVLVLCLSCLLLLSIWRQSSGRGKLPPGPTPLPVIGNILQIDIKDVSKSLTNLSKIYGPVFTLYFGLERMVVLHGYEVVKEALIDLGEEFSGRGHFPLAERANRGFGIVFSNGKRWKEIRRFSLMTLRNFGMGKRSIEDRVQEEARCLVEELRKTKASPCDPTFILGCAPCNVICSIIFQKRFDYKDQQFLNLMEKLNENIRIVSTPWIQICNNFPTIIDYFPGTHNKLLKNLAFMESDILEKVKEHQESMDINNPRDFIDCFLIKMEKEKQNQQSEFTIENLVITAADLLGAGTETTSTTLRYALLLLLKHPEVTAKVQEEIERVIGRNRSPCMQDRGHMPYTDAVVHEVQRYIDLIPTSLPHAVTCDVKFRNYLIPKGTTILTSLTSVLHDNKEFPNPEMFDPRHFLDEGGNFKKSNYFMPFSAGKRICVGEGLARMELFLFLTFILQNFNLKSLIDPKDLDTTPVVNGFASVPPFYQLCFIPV

| SMILES | Potency [1] | Potency [2] | Potency [3] | Potency [4] | Potency [5] | Potency [6] | Potency [7] | Potency [8] | Potency [9] | Potency [10] | Potency [11] | Potency [12] | Potency [13] | Potency [14] | Potency [15] | Potency [16] |
| --- | --- | --- | --- | --- | --- | --- | --- | --- | --- | --- | --- | --- | --- | --- | --- | --- |
| CCC[CH2][Sn]([Cl])([Cl])[CH2]CCC | 501 nM (active) and 1.37 µM (active) | inactive | 220 nM (active) and 154 nM (active) | inactive | 4.38 µM (active) and 7.7 µM (active) | inactive | inactive | inactive | 36 µM (active) | 8.07 µM (active) and 22.4 µM (active) | 36 µM (active) | inactive | 39.4 µM (active) and 17.4 µM (active) | inactive |  |  |
| N#CCCCCC#N | inactive | inactive | inactive | inactive | inactive | inactive | inactive | inactive | inactive | 72.5 µM (active) and inactive | inactive |  | inactive | inactive | inactive |  |
| O=[N+]([O-])c1ccc(Cl)c([N+](=O)[O-])c1 | 31.6 µM (active) and 21.7 µM (active) | inactive | 6.96 µM (active) and 12.2 µM (active) | inactive | 55.3 µM (active) and 48.6 µM (active) | 64.3 µM (active) and 63.3 µM (active) | inactive | inactive |  | 40.6 µM (active) and 79.6 µM (active) |  | 12.8 µM (active) and 11.2 µM (active) | inactive | inactive | 9.84 µM (active) and 15.4 µM (active) |  |
| O=S(=O)(O)C(F)(F)C(F)(F)C(F)(F)C(F)(F)C(F)(F)C(F)(F)C(F)(F)C(F)(F)F | inactive | inactive |  | inactive | inactive | inactive | inactive | inactive | inactive | 42.6 µM (active) and 22.4 µM (active) | 537 nM (active) and 502 nM (active) and 423 nM (active) | inactive and 50.2 µM (active) | inactive | inactive | inactive and 54.5 µM (active) |  |
| Cn1c(-c2ccccc2)cc(-c2ccccc2)[n+]1C | inactive | inactive | inactive | inactive | inactive |  | inactive | inactive | 502 nM (active) and 1 µM (active) | inactive | inactive and 35.6 µM (active) | inactive | 43.6 µM (active) | inactive | inactive |  |
| C[N+](C)(C)C | inactive | inactive | inactive | inactive | inactive | inactive | inactive | inactive | inactive | inactive | inactive | inactive |  | inactive | inactive |  |
| CN(C)c1nc(=O)n(C2CCCCC2)c(=O)n1C | inactive | inactive | inactive | inactive | inactive | inactive | inactive | inactive | inactive | inactive | inactive | inactive | inactive | inactive | 65 µM (active) and inactive |  |
| OC(c1ccc(Cl)cc1)(c1cncnc1)c1ccccc1Cl (stereo not drawn) | inactive | inactive | 62.2 µM (active) | inactive |  | inactive | inactive | inactive | 36.2 µM (active) and 35.6 µM (active) | 229 nM (active) and 283 nM (active) | 7.23 µM (active) and 6.33 µM (active) |  | 49.8 µM (active) and 54.9 µM (active) | 182 nM (active) and 224 nM (active) | 31.2 µM (active) and 30.6 µM (active) | inactive |
| CNC(=S)S | inactive | inactive | inactive | inactive | inactive | inactive | inactive | inactive | inactive | 38.9 µM (active) | 61.7 µM (active) | inactive | inactive | inactive | inactive |  |
| CCCCCCCCCc1ccc(O)cc1 | 61.1 µM (active) | 61.8 µM (active) and 27.3 µM (active) | 61.8 µM (active) and 54.5 µM (active) |  | 43.3 µM (active) | inactive |  | inactive | inactive | 6.39 µM (active) and 10 µM (active) | 20.2 µM (active) and 31.7 µM (active) | inactive and 39.9 µM (active) | inactive |  | 61.8 µM (active) and 61.1 µM (active) |  |
| CC(C)(O)C(=O)Nc1ccc([N+](=O)[O-])c(C(F)(F)F)c1 |  | inactive | 44.2 µM (active) and 39.8 µM (active) | inactive | inactive | inactive | inactive | inactive |  | 18.2 µM (active) and 26 µM (active) | 25.7 µM (active) and 29.2 µM (active) | 7.25 µM (active) and 6.53 µM (active) | inactive | 40.8 µM (active) | 27.9 µM (active) and 25.1 µM (active) | inactive |
| OCCOCCO | inactive | 31.5 µM (active) and inactive | 7.92 µM (active) and inactive | inactive | inactive | inactive | inactive | inactive | inactive | 82.1 µM (active) and inactive | inactive | inactive | inactive | inactive | 62.9 µM (active) and inactive |  |
